Data as given in PubChem BioAssay (Tox21).
Records with an inconclusive call do not appear. Activity calls are given as the source filed them. Unless noted, the call rests on the fitted dose curve; in most records, active means well fitted curve in the direction sought with a large enough effect in the repeat runs; inconclusive means weak or mixed curves; inactive means no such curve, though single readings can be large; an effect the other way counts as inactive or inconclusive.

Tests used:
[1] = molecular target: Retinoic acid receptor RXR-alpha (Homo sapiens) (UniProt P19793); assay: qHTS assay to identify small molecule agonists of the RXR signaling pathway (AID 1159527; calls by dose curve; further: nearly all actives have a fitted effect of over 35% in size)
Retinoic acid receptor RXR-alpha (Homo sapiens), sequence (P19793 whole entry, looked up): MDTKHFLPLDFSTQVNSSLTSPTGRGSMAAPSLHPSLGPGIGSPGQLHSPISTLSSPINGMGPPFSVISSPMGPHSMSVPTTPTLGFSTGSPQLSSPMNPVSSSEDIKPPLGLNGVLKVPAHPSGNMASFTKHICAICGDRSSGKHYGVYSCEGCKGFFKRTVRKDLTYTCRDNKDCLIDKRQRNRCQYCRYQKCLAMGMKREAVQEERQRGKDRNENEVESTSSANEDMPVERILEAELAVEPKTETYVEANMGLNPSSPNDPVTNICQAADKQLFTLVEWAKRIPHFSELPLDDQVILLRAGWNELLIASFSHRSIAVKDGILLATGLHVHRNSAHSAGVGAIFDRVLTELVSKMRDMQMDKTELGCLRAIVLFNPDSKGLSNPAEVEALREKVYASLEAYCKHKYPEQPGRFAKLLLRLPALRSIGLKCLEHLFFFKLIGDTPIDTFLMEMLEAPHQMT
Method in brief: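 Agonist-mode beta-lactamase reporter assay: HEK 293T RXR-alpha-UAS-bla cells treated 16 hr at 37 C with compounds, 9-cis retinoic acid as positive control. LiveBLAzer FRET substrate, 405 nm excitation, 460/530 nm emission.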

[2] = qHTS assay to identify small molecule agonists of the RXR signaling pathway - cell viability counter screen (AID 1159529); further: series mostly up to about 77 µM; nearly all actives have a fitted effect of over 50% in size
Method in brief: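 CellTiter-Glo luminescence gave viability in the wells also read for beta-lactamase. Cells (RXR-alpha-UAS-bla HEK 293T, 2% charcoal-stripped FBS medium) had 5 hr plating, then 16 hr compound exposure at 37 C; tetraoctyl ammonium bromide served as positive control.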

[3] = qHTS assay to identify small molecule antagonists of the retinoid acid receptor (RAR) signaling pathway - cell viability counter screen (AID 1159551); further: nearly all actives have a fitted effect of over 35% in size
Method in brief: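 Following overnight attachment, C3RL4 reporter cells received DMSO-dissolved compounds and then retinol (1 uM final). Six hours later at 37 C, ATP content was measured by CellTiter-Glo luminescence.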

[4] = qHTS assay to identify small molecule antagonists of the retinoic acid receptor (RAR) signaling pathway (AID 1159552; further: nearly all actives have a fitted effect of over 50% in size)
Method in brief: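 Luminescent RARE reporter read-out in C3RL4 cells: 6 hr co-treatment at 37 C of test compounds with retinol at 1 uM final. Cells plated overnight beforehand; luciferase reagent incubated 30 min at room temperature before reading.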

[5] = qHTS assay to identify small molecule agonists of the retinoic acid receptor (RAR) signaling pathway (AID 1159553)
Method in brief: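 Cell line C3RL4, RARE luciferase reporter. Treatment: compounds in DMSO, 6 hr, 37 C, 5% CO2, after overnight plating. Detection: luminescence, 30 min RT after reagent.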

[6] = molecular target: Luciferin 4-monooxygenase (Photinus pyralis) (UniProt P08659); assay: qHTS assay to identify small molecule inhibitors of firefly luciferase (AID 1224835); further: series mostly up to about 120 µM; nearly all actives have a fitted effect of over 25% in size
Luciferin 4-monooxygenase (Photinus pyralis), sequence (P08659 whole entry, looked up): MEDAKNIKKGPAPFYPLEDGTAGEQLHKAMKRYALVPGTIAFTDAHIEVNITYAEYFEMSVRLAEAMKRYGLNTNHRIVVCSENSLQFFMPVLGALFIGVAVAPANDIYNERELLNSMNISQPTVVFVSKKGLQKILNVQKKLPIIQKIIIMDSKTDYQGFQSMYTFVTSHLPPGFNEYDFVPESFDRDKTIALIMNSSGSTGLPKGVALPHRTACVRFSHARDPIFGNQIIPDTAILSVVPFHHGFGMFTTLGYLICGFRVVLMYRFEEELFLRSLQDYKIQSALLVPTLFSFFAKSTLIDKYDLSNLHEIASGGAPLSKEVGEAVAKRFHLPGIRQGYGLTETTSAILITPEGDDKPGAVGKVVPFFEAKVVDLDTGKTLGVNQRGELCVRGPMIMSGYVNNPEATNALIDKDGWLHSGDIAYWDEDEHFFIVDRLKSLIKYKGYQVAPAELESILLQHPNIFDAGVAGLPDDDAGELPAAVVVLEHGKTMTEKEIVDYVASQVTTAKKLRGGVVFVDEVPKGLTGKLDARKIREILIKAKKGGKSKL
Method in brief: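 Quantitative HTS format; KM concentrations of both substrates. Purified P. pyralis FLuc activity quantified from luminescence images.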

[7] = qHTS assay to identify small molecule agonists of the constitutive androstane receptor (CAR) signaling pathway - cell viability counter screen (AID 1224836); further: series mostly up to about 92 µM; nearly all actives have a fitted effect of over 45% in size
Method in brief: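 Cell viability multiplexed with the CAR agonist screen: CellTiter-Fluor fluorescence after 23 hr at 37 C. HepG2-CYP2B6-hCAR cells got compounds at 15 concentrations with PK11195 at 0.75 uM final.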

[8] = qHTS assay to identify small molecule antagonists of the constitutive androstane receptor (CAR) signaling pathway - cell viability counter screen (AID 1224837); further: series mostly up to about 92 µM; nearly all actives have a fitted effect of over 45% in size
Method in brief: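 Fluorescence from CellTiter-Fluor served as the viability signal. Human hepatoma HepG2 cells stably bearing hCAR and CYP2B6-2.2kb received compound plus CITCO (50 nM final) for 23 hr.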

[9] = molecular target: Nuclear receptor subfamily 1 group I member 3 (Homo sapiens) (UniProt Q14994); assay: qHTS assay to identify small molecule antagonists of the constitutive androstane receptor (CAR) signaling pathway (AID 1224838);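 further: HepG2 cells stably expressing hCAR with CYP2B6 luciferase reporter stimulated by CITCO; nearly all actives have a fitted effect of over 40% in size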
Nuclear receptor subfamily 1 group I member 3 (Homo sapiens), sequence (Q14994 whole entry, looked up): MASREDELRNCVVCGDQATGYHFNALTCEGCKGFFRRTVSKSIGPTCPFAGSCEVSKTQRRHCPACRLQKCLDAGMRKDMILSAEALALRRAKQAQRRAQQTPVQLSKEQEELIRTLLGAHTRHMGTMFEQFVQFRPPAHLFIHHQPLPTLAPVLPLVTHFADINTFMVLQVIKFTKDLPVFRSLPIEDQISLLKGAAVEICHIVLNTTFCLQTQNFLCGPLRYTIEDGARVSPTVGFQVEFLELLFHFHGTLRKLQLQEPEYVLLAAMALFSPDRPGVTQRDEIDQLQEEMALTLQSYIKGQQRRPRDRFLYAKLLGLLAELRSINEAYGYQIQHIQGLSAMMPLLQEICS
Method in brief: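 Quantitative HTS in double-stable HepG2-CYP2B6-hCAR cells. After 4 h plating, cells get compound (15 concentrations) and CITCO at 50 nM final, incubate 24 h at 37 C, then ONE-Glo luminescence is read.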

[10] = molecular target: Nuclear receptor subfamily 1 group I member 3 (Homo sapiens) (UniProt Q14994); assay: qHTS assay to identify small molecule agonists of the constitutive androstane receptor (CAR) signaling pathway (AID 1224839);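 further: HepG2 cells stably carrying human CAR and a CYP2B6 luciferase reporter; series mostly up to about 92 µM; nearly all actives have a fitted effect of over 15% in size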
Method in brief: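 Luminescent ONE-Glo read-out after 24 hr, 37 C exposure of double-stable HepG2-CYP2B6-hCAR reporter cells to a 15-point compound series, in the presence of 0.75 uM PK11195 (final).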

[11] = qHTS assay to identify small molecule antagonists of the estrogen related receptor signaling pathway with the pleiotropic PPARgamma coactivator (PGC) from Tox21 10K library - cell viability counter screen (AID 1224840; active means well fitted cell-killing curve with a large enough effect in the repeat runs, not every such curve was filed as active; further: nearly all actives have a fitted effect of over 40% in size)
Method in brief: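 Compounds in DMSO, alongside positive and negative controls, were pinned onto PGC/ERR cells (2,000 per well). Exposure lasted 17.5 hours at 37 C, followed by a 30-minute CellTiter-Fluor incubation and fluorescence reading.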

[12] = molecular target: Thyrotropin receptor (Homo sapiens) (UniProt P16473); assay: qHTS assay to identify small molecule agonists of the thyroid stimulating hormone receptor (TSHR) signaling pathway (AID 1224843; calls by dose curve; further: nearly all actives have a fitted effect of over 45% in size)
Thyrotropin receptor (Homo sapiens), sequence (P16473 whole entry, looked up): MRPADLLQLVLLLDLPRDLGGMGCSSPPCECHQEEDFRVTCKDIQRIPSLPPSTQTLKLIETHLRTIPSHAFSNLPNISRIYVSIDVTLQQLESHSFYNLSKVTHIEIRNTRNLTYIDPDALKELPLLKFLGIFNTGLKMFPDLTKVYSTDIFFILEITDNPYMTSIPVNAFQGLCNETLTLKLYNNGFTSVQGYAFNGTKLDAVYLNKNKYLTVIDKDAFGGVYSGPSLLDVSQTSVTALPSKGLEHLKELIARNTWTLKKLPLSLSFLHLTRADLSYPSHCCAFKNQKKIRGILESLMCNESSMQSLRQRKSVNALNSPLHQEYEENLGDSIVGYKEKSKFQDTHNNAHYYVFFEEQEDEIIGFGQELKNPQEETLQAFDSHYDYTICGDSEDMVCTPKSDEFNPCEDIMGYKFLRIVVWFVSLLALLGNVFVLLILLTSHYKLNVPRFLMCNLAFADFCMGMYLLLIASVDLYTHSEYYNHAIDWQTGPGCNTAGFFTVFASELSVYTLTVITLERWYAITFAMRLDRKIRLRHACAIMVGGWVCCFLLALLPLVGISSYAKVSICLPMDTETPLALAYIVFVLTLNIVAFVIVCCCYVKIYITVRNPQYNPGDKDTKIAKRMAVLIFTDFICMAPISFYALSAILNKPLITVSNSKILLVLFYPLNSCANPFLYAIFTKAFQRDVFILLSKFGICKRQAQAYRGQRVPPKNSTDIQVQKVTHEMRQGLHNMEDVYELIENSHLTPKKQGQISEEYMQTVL
Method in brief: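 Cell line HEK293 with TSHR; density 800/well. Exposure 30 min RT. Readout HTRF cAMP (cAMP-d2/anti-cAMP-cryptate), 1 h RT before reading.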

[13] = qHTS assay to identify small molecule agonists of the hypoxia (HIF-1) signaling pathway - cell viability counter screen (AID 1224844; calls by dose curve; further: nearly all actives have a fitted effect of over 50% in size)
Method in brief: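 Luminescent ATP content (CellTiter-Glo, 30 min, room temperature) served as the viability measure in HRE-bla ME-180 cells exposed to compounds for 17 hrs in low-serum medium (0.5% dialyzed FBS).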

[14] = qHTS assay to identify small molecule agonists of H2AX (AID 1224845; active means well fitted activation curve with a large enough effect in the signal ratio in the repeat runs, not every such curve was filed as active; the % refers to the signal ratio)
Method in brief: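 Wild-type CHO-K1 cells plated overnight, then exposed 3 hr at 37C to compounds at 15 concentrations (0.76% DMSO). Lysed, then HTRF anti-pH2AX(S139)-cryptate/anti-H2AX-d2 detection after 24 hr at room temperature; emissions 665 and 620 nm.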

[15] = qHTS assay to identify small molecule agonists of the hypoxia (HIF-1) signaling pathway (AID 1224846; active means well fitted activation curve with a large enough effect in the signal ratio in the repeat runs, not every such curve was filed as active; the % refers to the signal ratio)
Method in brief: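 Measured by blue/green FRET after loading CCF4-AM: beta-lactamase expressed from a hypoxia response element in ME-180 cells. Test agents were delivered in DMSO and left 17 hrs; cells had been plated 5 hrs earlier in low-serum (0.5% dialyzed FBS) medium.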

[16] = qHTS assay to identify small molecule agonists of H2AX - cell viability counter screen (AID 1224847; calls by dose curve; further: top concentration of the series differs between compounds; nearly all actives have a fitted effect of over 30% in size)
Method in brief: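 Counter-screen for viability: CellTiter-Glo ATP luminescence read after 3 h compound treatment (15-point titration, 0.76% DMSO final) of CHO-K1 cells at 37C, with 30 min room-temperature reagent incubation.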

[17] = qHTS assay to identify small molecule antagonists of the estrogen related receptor (ERR) signaling pathway from Tox21 library - cell viability counter screen (AID 1224834); further: nearly all actives have a fitted effect of over 30% in size
Method in brief: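 Viability readout (CellTiter-Fluor fluorescence, 30 min at 37 C) multiplexed with the ERR assay; cells treated 17.5 h at 37 C with compounds delivered in DMSO.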

Measured: Potency

CC(=O)CCc1ccc(OC(C)=O)cc1
not listed: [17]
inactive: all other assays above

C#CCN[C@@H]1CCc2ccccc21
not listed: [16] | [17]
inactive: all other assays above

O=C(CCCl)NCCc1ccccc1
not listed: [17]
inactive: all other assays above

CCCCCCCCCOC(=O)c1ccccc1C(=O)OCCCCCCCCC
not listed: [6] | [17]
inactive: all other assays above

CN(C)CCN(C)CCO
not listed: [2] | [16]
inactive: all other assays above

C=C(C)C1CC=C(C)C(=O)C1 (configuration not stated)
not listed: [4] | [5] | [9] | [10] | [15] | [16]
inactive: all other assays above

C/C(=C1\CCOC(=O)S1)N(C=O)Cc1cnc(C)nc1N
not listed: [16] | [17]
inactive: all other assays above

CO[C@@]1(NC(=O)Cc2cccs2)C(=O)N2C(C(=O)O)=C(COC(N)=O)CS[C@@H]21
not listed: [15] | [16] | [17]
inactive: all other assays above
